# PINK1 modulator: modulators of PINK1 expression; Potency, µM (doses to about 76.6 µM), without a hit: at the top dose activation (PINK1 increase), most hits filed as activators; actives 0.2% (n = 410,000); PINK1 immunofluorescence, high-content cytometry, 24 h; AID 624263; active means well fitted activation curve with a large enough effect; inconclusive means small, poorly fitted or top-dose-only effect; cell line not stated here; further: potency means the concentration at half of the fitted maximal effect; % of control where 0% means no effect; nearly all actives have a fitted effect of over 65% in size
#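 Measures PINK1 amount and localization on or inside mitochondria by immunofluorescence. Stable cells get compounds at 5 concentrations for 24 hours before fixation and staining; CCCP controls included.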
# p53 reactivation: re-activators of mutant p53; H1299 p53-A138V BP100-luciferase reporter, luminescence, 24 h; Potency, µM (series often up to 92.2 µM), inactives show at the top dose activity change, positive = activation, usual class: activators; actives 0.063% (n = 320,000); further: potency means the concentration at half of the fitted maximal effect; % of control where 0% means no effect; nearly all actives have a fitted effect of over 45% in size
#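 H1299 (p53-null), stable ts p53-A138V + BP100-Luc; 1000 cells/well, Opti-MEM/10% FBS; cpd 4 pt, 1:5; 24 h, 37 deg C, 5% CO2; detection reagent 10 min RT; luminescence.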
# CCT modulator: cytosolic chaperonin activity modulation | purified chaperonin ATPase assay, HTRF ADP detection, 30 min | activity change, % (no concentration beside the values), hits read low | actives 0.3% (n = 360,000) | AID 651819; in the data active means activity change below about -30%; further: on the % scale 0 is the no-effect control and ±100 the full control effect
#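 TRiC (40 or 20 nM final, by batch activity) in 30 mM Tris pH 7.4, 100 mM KCl, 5 mM MgCl2, 1 mM DTT was treated with compound at 76 uM single dose, then 10 uM ATP, 30 min at 37 °C. ADP was read by HTRF Transcreener.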
# S-ASM inh: human S-ASM enzyme inhibition. P17405. placental ASM, HMU-PC fluorogenic substrate, 60 min. Potency, µM (top dose mostly 57.5 µM), for the others: top-dose activity change, negative = inhibition, actives largely listed as inhibitors. actives 0.006% (n = 340,000). AID 504937; further: potency means the concentration at half of the fitted maximal effect
#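 Fluorogenic HMU-PC substrate (9 uM final) is turned over by placental ASM in 60 min at 37 C after a 10 min compound preincubation. Reaction ended by alkaline stop (pH 10), with fluorescence read at 386/447 nm.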
# ALOX12 inh: ALOX12 (human) lipoxygenase inhibition; actives 1.1% (n = 580,000); Potency, µM (titrated, usually from 108 µM), for inactives: top-dose activity change, negative = inhibition, most hits filed as inhibitors; purified 12hLO, xylenol orange hydroperoxide absorbance; AID 1671190; P18054; further: potency means the concentration at half of the fitted maximal effect; on the % scale 0 is the no-effect control and ±100 the full control effect
# Target sequence (P18054 whole entry, looked up): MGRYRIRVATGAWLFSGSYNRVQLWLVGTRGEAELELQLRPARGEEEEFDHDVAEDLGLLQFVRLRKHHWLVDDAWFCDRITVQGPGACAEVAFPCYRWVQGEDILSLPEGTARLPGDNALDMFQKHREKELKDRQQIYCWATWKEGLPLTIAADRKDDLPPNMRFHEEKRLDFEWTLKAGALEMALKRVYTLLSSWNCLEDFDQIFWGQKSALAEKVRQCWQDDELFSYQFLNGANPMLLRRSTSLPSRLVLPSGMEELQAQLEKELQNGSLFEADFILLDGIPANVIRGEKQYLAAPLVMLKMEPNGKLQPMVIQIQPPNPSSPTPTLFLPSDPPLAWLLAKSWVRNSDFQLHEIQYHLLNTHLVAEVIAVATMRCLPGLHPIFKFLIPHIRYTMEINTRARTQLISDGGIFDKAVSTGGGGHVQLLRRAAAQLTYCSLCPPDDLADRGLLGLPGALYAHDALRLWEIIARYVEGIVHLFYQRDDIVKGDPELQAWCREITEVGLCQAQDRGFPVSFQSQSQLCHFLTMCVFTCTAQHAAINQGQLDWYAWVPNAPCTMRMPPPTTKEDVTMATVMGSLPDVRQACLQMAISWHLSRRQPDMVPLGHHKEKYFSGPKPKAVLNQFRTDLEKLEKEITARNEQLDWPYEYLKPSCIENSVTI
#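 Hydroperoxide product was detected by ferrous iron/xylenol orange as the 573 to 405 nm absorbance ratio. Arachidonic acid at 40 uM (final) was turned over for 30 min at room temperature by 150 nM human 12hLO, pH 7.0 Hepes buffer, after 15 min compound preincubation.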
# MmCpn inh: inhibitors of Methanococcus maripaludis chaperonin TRiC (MmCpn). purified Mm-Cpn ATPase, ADP Transcreener TR-FRET. Potency, µM (doses to about 76.9 µM), for inactives: at the top dose activity, negative = inhibition, usual class: inhibitors. actives 0.031% (n = 330,000); further: potency means the concentration at half of the fitted maximal effect; on the % scale 0 is the no-effect control and ±100 the full control effect; nearly all actives have a fitted effect of over 80% in size
#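 ATPase turnover read by TR-FRET ADP competition (Eu cryptate antibody/ADP-d2, 665/590 nm): 10uM ATP final, 25nM Mm-CPN final, 30 min 37degC after 10-min compound preincubation, pH 7.4 Tris/KCl/MgCl2/DTT buffer.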
# Numbers without * were called inactive; ? = inconclusive; nt = not tested or not shown; ! = not confirmed by another sample; [ ] = dose if it differs, or a comment. Compounds with a hit are over-represented: about 1.4% of the library has one in this group of screens. Unless noted, the call rests on the fitted dose curve; in most records, active means well fitted curve in the direction sought with a large enough effect; inconclusive means small, poorly fitted or top-dose-only effect, or another doubt; inactive means no such curve, though single readings can be large; an effect the other way counts as inactive or inconclusive.
SMILES,PINK1 modulator,p53 reactivation,CCT modulator,S-ASM inh,ALOX12 inh,MmCpn inh
CCCCCSc1nc2c(c(=O)[nH]c(=O)n2C)n1CCC,nt,nt,nt,nt,-5%,nt
COc1ccc(C(=O)/C(=C/c2ccccn2)c2nc3ccccc3o2)cc1,nt,nt,nt,nt,1%,nt
Cc1cc(Cl)ccc1NS(=O)(=O)c1cc2[nH]c(=O)c(=O)[nH]c2cc1C,1%,nt,nt,nt,?,nt
Cc1cc(NC(=O)Cc2cccc(C(F)(F)F)c2)ccc1N1CCN(C)CC1,nt,nt,nt,nt,-49%,nt
Brc1ccc(C2=CC(c3cccs3)n3ncnc3N2)cc1 (centres undefined),3%,0%,-4,58%,40µM*,-3%
c1ccc(-c2nc(CSc3nnnn3C3CCCCC3)co2)cc1,nt,nt,nt,nt,1%,nt
C[n+]1cccc(C(=O)NCC2CCCO2)c1 (centres undefined),3%,1%,1,4%,16µM*,-4%
N#Cc1nc(/C=C/c2cccs2)oc1NC1CC1,nt,nt,nt,nt,25µM*,nt
CN1C2CCC1/C(=C\c1ccc(F)cc1)C(=O)/C2=C/c1ccc(F)cc1,7%,2%,-3,0%,-13%,2%
Nc1nc2c(s1)C(c1cccc(Cl)c1Cl)CC(=O)N2 (centres undefined),nt,nt,nt,nt,20µM*,nt
Cc1ccc(C(=O)N2CCC(c3nn(-c4ccc(Cl)cc4)c(=O)[nH]3)CC2)cc1,nt,nt,nt,nt,25µM*,nt
Cc1ccc(C(=O)OCC(=O)NCc2ccc3c(c2)OCO3)cc1F,nt,nt,nt,nt,4%,nt
CS(=O)(=O)NCCNc1ncc(C(F)(F)F)cc1Cl,1%,9%,-3,-1%,?,-2%
CCCCc1ccc(NC(=O)Nc2cnccn2)cc1,4%,-3%,0,-5%,-5%,0%
O=[N+]([O-])c1cccc(OCCCN2CCC(Cc3ccccc3)CC2)c1,12%,nt,3,0%,0.5µM*,nt
Cc1oc2cc(OCc3ccc(F)cc3)ccc2c(=O)c1Oc1ccccc1,nt,nt,nt,nt,20%,nt
O=C(COc1ccc(F)cc1)Nc1ccc(-c2nnc3n2CCCC3)cc1,nt,nt,nt,nt,32µM*,nt
COC(=O)c1ccc(C2C(C#N)=C(N)Oc3cc(N)ccc32)cc1 (centres undefined),7%,-1%,-4,-6%,?,-4%
COc1c(CNCc2nnc3n2CCCCC3)c(C(C)C)nn1C,nt,nt,nt,nt,33%,nt
O=c1c2ccccc2sc2ccc(NCCCN3CCOCC3)cc12,2%,nt,1,-11%,14µM*,nt
CCCc1sc(C(=O)Nc2ccccc2O)cc1CC,nt,nt,nt,nt,13µM*,nt
CCN(CC)c1ccc(NC2CC(=O)N(CCc3ccc(OC)cc3)C2=O)cc1 (centres undefined),2.2µM*,9%,0,-3%,?,-1%
CCOC(=O)C1CCC(CNC(=O)N2CCCC2c2ccc(F)cc2)CC1 (centres undefined),nt,nt,nt,nt,-6%,nt
Cc1cccnc1Nc1ncnc(N)c1[N+](=O)[O-],0%,3%,1,0%,-6%,3%
Nc1nccnc1C(=O)NCCc1ccco1,nt,nt,nt,nt,37%,nt
SMILES,PINK1 modulator,p53 reactivation,CCT modulator,S-ASM inh,ALOX12 inh,MmCpn inh
Cc1ccc(Nc2nnc(SCC(=O)NC(C)(C)C)s2)cc1C,nt,nt,nt,nt,-7%,nt
CN(C)c1ccc(/C=C2/C[N+](C)(C)C/C(=C/c3ccc(N(C)C)cc3)C2=O)cc1,2%,nt,-3,?,50µM*,nt
COc1cc(OC)c2cc(C(=O)N3CCC(c4nnc5ccccn45)CC3)n(C)c2c1,nt,nt,nt,nt,-3%,nt
CN(C)c1ccc(CN2CC[C@H](c3nc4c(C(N)=O)cccc4[nH]3)C2)cc1,nt,nt,nt,nt,20%[176 µM],nt
N#C/C(=C/c1cc(Br)ccc1OCc1ccccc1C#N)c1cccc(F)c1,nt,nt,nt,nt,4%,nt
Cc1c(OCC(F)(F)F)ccnc1CS(=O)c1nc2ccccc2[nH]1 (centres undefined),0%,24%,-1,0%,12µM*!,-3%[15.4 µM]
CC(C)OC(=O)c1cc(-c2ccccc2)nc2ccccc12,nt,nt,nt,nt,2%,nt
COc1cccc(-c2nc(=S)c3c(n2Cc2ccco2)CCCC3)c1,6.3µM*,14%,-6,-11%,11%,-4%
CCCCCNC(=O)C(c1ccc(OC)cc1)n1c(=O)c(-c2ccco2)nc2ccccc21 (centres undefined),nt,nt,nt,nt,5.6µM*,nt
COc1cc(/C=C/c2nc3ccccc3s2)cc(OC)c1O,-1%,?,0,99%,?,-1%
Cc1ccc(-c2csc(/C=C/c3cccc(O)c3)n2)cc1,nt,nt,nt,nt,7.1µM*,nt
Cc1[nH]c(=O)nc(SCc2cccc(Cl)c2)c1C#N,1%,2%,-4,-3%,?,-9%
O=C(C1=C(O)C(=O)N(c2nc3ccc(Cl)cc3s2)C1c1ccco1)c1ccco1 (centres undefined),-1%,4%,2,16%,7.9µM*!,-21%
S=c1nc[nH]c2c1cnn2-c1ccccc1,-2%,4%,-1,1%,8%,-4%
Cc1ccc(NC(=O)N/C=C/c2ccco2)cc1C,-1%,15%,-2,-3%,28µM*,1%
C=CCOc1ccc2cccc(/C=N/NC(=O)c3cc4cc([N+](=O)[O-])ccc4s3)c2c1,20µM*,1%,-2,-3%,-14%,1%
c1csc(CNCc2cccc3[nH]ccc23)c1,nt,nt,nt,nt,-27%,nt
Cc1ccc(OCCCCNC(C)c2ccccc2)c(C)c1 (centres undefined),?,nt,-1,-3%,4.5µM*,-3%
CCCS(=O)(=O)Nc1ccc(N2CCCCC2)c(S(=O)(=O)Nc2ccccc2OC)c1,?,18%,0,-15%,32µM*,-8%
CCOc1cc(N2CCOCC2)c(OCC)cc1NC(C)C(=O)N1CCC(C)CC1 (centres undefined),3%,-1%,0,3%,35µM*,-5%
O=C(O)CNC(=O)c1ccc2c(c1)OCCO2,13µM*,0%,-1,1%,8%,0%
COc1cccc(N2C(=O)OCC23CCN(Cc2c[nH]c4ccccc24)C3)c1 (centres undefined),nt,nt,nt,nt,20%[176 µM],nt
Fc1ccc(/C=C2\CCCC3=C2N=C2SC=C(c4ccccc4)N2C3c2ccc(F)cc2)cc1 (centres undefined),nt,nt,nt,nt,22µM*,nt
O=C1c2cc(Cl)ccc2-c2c(O)cc(Cl)cc21,?,nt,0,-5%,35µM*,nt
O=C(COc1ccc(S(=O)(=O)NC2CCCC2)cc1)NCc1ccccn1,nt,nt,nt,nt,11%,nt
N#Cc1ccc(-c2nc(C3CC(=O)N(c4ccc(Cl)cc4)C3)no2)cc1 (centres undefined),nt,nt,nt,nt,13µM*,nt
Cc1ccc(/C(O)=C2\C(=O)C(=O)N(CCCO)C2c2ccc(F)cc2)cc1 (centres undefined),nt,nt,nt,nt,-14%,nt
